Measurements from PubChem BioAssay (EPA / NIEHS).
Values joined by “and” are separate entries in the source; they are usually repeats but may differ in a detail not shown here. Equal entries are not always repeated. Records with an inconclusive call do not appear. Active and inactive are the calls of the source. Rule for the calls, unless noted: active = hit-call score of the fitted dose curve at least 0.9, where 1 is the maximum; inactive = score below 0.9.

Experiments:
[1] = CCTE_Harrill_HTTr_CellCount_MCF7: CCTE's Cell Proliferation Assessment for the High-Throughput Transcriptomics (HTTr) Platform, Harrill Lab (AID 2284012; active = hit-call score of the fitted dose curve at least 0.9, where 1 is the maximum;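 note: cells exposed to compound for six hours; intended direction is loss of nuclei count meaning fewer cells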)
Summary of the method: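 Cell count from high-content imaging of Hoechst-labeled nuclei serves as viability/growth readout. Chemicals were applied to MCF-7 cells in eight concentrations for six hours, with fitting in both directions relative to DMSO.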

[2] = CCTE_Shafer_MEA_acute_burst_number: CCTE's Neural Acute Assay for Single-Electrode Bursts, Shafer Lab (AID 2284013)
Summary of the method: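 Primary rat cortical neurons on 16-electrode MEA wells, DIV 13 or 15, exposed to compound (0.03-40 uM; ≥3 wells); 40-min recordings at 37 C before and after treatment. Burst count expressed as percent change from baseline, DMSO as negative control.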

[3] = CCTE_Shafer_MEA_acute_burst_duration_mean: CCTE's Neural Acute Assay for Mean Burst Duration, Shafer Lab (AID 2284014);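 note: hits are decreases in mean burst duration relative to DMSO controls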
Summary of the method: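 Mean burst duration was compared between a 40 min baseline and a 40 min recording in the presence of compound (0.03-40 uM, 37 C), giving percent change per well. Cultures were rat cortical neurons at DIV 13 or 15; wells needed ≥10 active electrodes.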

[4] = CCTE_Shafer_MEA_acute_per_burst_spike_number_mean: CCTE's Neural Acute Assay for Average Number of Spikes Per Burst, Shafer Lab (AID 2284015);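 note: hits are decreases in mean spikes per burst versus baseline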
Summary of the method: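 Percent change in mean spikes per single-electrode burst is compared between a 40 min baseline and a 40 min recording with compound (0.03-40 uM). Cultures were rat cortical neurons on MEA plates at DIV 13 or 15, recorded at 37 C, with DMSO as the negative control.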

[5] = CCTE_Shafer_MEA_acute_interburst_interval_mean: CCTE's Neural Acute Assay for Mean Interburst Interval, Shafer Lab (AID 2284016);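 note: percent change of mean interburst interval versus each well's own pre-dose baseline; curves fitted for decrease in interburst interval relative to DMSO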
Summary of the method: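 Percent change in mean single-electrode interburst interval was calculated per well from 40 min recordings before and after compound (0.03-40 uM). Recordings were made at 37 C on rat cortical cultures at DIV 13 or 15, with spikes detected at 8x rms threshold.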

[6] = CCTE_Shafer_MEA_acute_burst_percentage_mean: CCTE's Neural Acute Assay for Percentage of Spikes in a Burst, Shafer Lab (AID 2284017);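 for AC50: curve fitted for loss of signal so potency reflects decreased burst percentage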
Summary of the method: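 Well-level mean burst percentage from a 40-min recording after compound (0.03-40 uM) expressed as percent change from a 40-min baseline at 37C. Cultures: primary rat cortical neurons on MEA, dosed on DIV 13 or 15; fitted downward relative to DMSO.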

[7] = CCTE_Shafer_MEA_acute_burst_percentage_std: CCTE's Neural Acute Assay for Standard Deviation of Burst Percentage, Shafer Lab (AID 2284018);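 note: fitted in the negative direction so actives lower burst percentage SD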
Summary of the method: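 Value is percent change from baseline in the across-electrode SD of spikes-in-bursts percentage, wells with >/= 10 active electrodes. Acute 40-min exposure to 0.03-40 uM on DIV 13 or 15 rat cortical cultures, recorded at 37 C after 40-min baseline.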

[8] = CCTE_Shafer_MEA_acute_per_network_burst_spike_number_mean: CCTE's Neural Acute Assay for Average Number of Spikes in a Network Burst, Shafer Lab (AID 2284019);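 for AC50: curve fitted for loss of signal so actives reduce spikes per network burst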
Summary of the method: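 Percent change from baseline in mean spikes per network burst, spikes detected at 8x rms noise. Each compound at 0.03-40 uM in at least three wells of rat cortical cultures, recorded 40 min before and 40 min during exposure.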

[9] = CCTE_Shafer_MEA_acute_per_network_burst_spike_number_std: CCTE's Neural Acute Assay for Standard Deviation of Number of Spikes in a Network Burst, Shafer Lab (AID 2284020);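 note: fitted for decrease in spike-number SD versus DMSO so actives lower it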
Summary of the method: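 Endpoint: percent change from 40 min baseline in standard deviation of spikes per network burst, after 40 min compound exposure (0.03-40 uM, 37 C). Cortical rat neurons on MEA at DIV 13 or 15; spikes detected at 8x rms noise, 300-5000 Hz band-pass.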

[10] = CCTE_Shafer_MEA_acute_per_network_burst_electrodes_number_mean: CCTE's Neural Acute Assay for Mean Number of Electrodes in a Network Burst, Shafer Lab (AID 2284021);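 note: curves fitted for decreases only so hits reduce electrodes per burst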
Summary of the method: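 Readout: % change in mean electrodes active per network burst, post- vs pre-treatment, each well. Spikes detected at 8x rms noise after 300-5000 Hz band-pass; rat cortical cultures, DIV 13/15, compounds 0.03-40 uM, DMSO baseline.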

[11] = CCTE_Shafer_MEA_acute_network_burst_percentage: CCTE's Neural Acute Assay for Percentage of Network Bursts, Shafer Lab (AID 2284022);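 note: curves fitted for loss so actives lower network burst percentage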
Summary of the method: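 Rat cortical cultures, DIV 13/15; 20 min equilibration, 40 min baseline, compound 0.03-40 uM, 40 min recording, 37 C. Spikes: 300-5000 Hz band-pass, threshold 8x rms noise. Readout: % change in network-burst spike fraction; loss direction vs DMSO.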

[12] = CCTE_Shafer_MEA_acute_cross_correlation_area: CCTE's Neural Acute Assay for Area of Cross Correlation, Shafer Lab (AID 2284024);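 note: area under pooled inter-electrode spike cross-correlation near zero lag as percent change from own baseline; curves fitted for loss of cross-correlation area so actives lower synchrony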
Summary of the method: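 Rat cortical cultures, DIV 13/15, MEA; spikes detected at 8x rms noise (300-5000 Hz band-pass). Compound 0.03-40 uM, ≥3 wells each. Readout: % change in pooled inter-electrode cross-correlation area vs own baseline; DMSO negative control.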

[13] = CCTE_Shafer_MEA_acute_synchrony_index: CCTE's Neural Acute Assay for Synchrony, Shafer Lab (AID 2284027);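 note: network synchrony index of spontaneous spiking in primary rat cortical neurons on MEAs; fitted for loss of signal so actives lower synchrony relative to DMSO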
Summary of the method: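 The synchrony index is taken as percent change per well between a 40 min baseline and a 40 min recording with compound (0.03–40 uM), at 37C. Rat cortical cultures on multiwell MEAs at DIV 13 or 15, spike threshold 8× rms noise.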

[14] = CCTE_Shafer_MEA_dev_firing_rate_mean: CCTE's Neural Network Formation Assay for Mean Firing Rate, Shafer Lab (AID 2284031)
Summary of the method: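 Spike frequency (spikes/recording length, averaged over active electrodes) was recorded on days 5, 7, 9 and 12 and collapsed to AUC; rat cortical cultures received compound continuously over 12 days of network development.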

[15] = CCTE_Shafer_MEA_dev_per_burst_spike_percent: CCTE's Neural Network Formation Assay for Percent of Spikes in a Burst, Shafer Lab (AID 2284032);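 for AC50: fitted as a decrease in burst spike percentage below DMSO baseline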
Summary of the method: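 Value is trapezoidal AUC over recordings on days 5, 7, 9 and 12 of the well-mean fraction of spikes falling in single-electrode bursts; rat cortical cultures exposed continuously from plating, treatment renewed DIV 5 and 9, fitted downward against DMSO.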

[16] = molecular target: Estrogen receptor (Homo sapiens) (UniProt P03372); assay: CCTE_Deisenroth_AIME_384WELL_LUC_Active: CCTE's 384-well Estrogen Receptor Transactivation Assay with AIME metabolic competence (ERTA luciferase; metabolism positive), Deisenroth Lab (AID 2284030; active = hit-call score of the fitted dose curve at least 0.9, where 1 is the maximum)
Summary of the method: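 Readout: bioluminescent luciferase induction in VM7Luc4E2 cells 24 hour after receiving medium from a 2 h rat hepatic S9 (induced, alginate microsphere) metabolism step. Concentrations 0.002 - 200 uM; activity scaled to 17beta-estradiol positive control.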

[17] = molecular target: Estrogen receptor (Homo sapiens) (UniProt P03372); assay: CCTE_Deisenroth_AIME_96WELL_LUC_Active: CCTE's 96-well Estrogen Receptor Transactivation Assay with AIME metabolic competence (ERTA luciferase; metabolism positive), Deisenroth Lab (AID 2284023; active = hit-call score of the fitted dose curve at least 0.9, where 1 is the maximum)
Summary of the method: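 Metabolism-positive mode: induced rat hepatic S9 in alginate microspheres conditions test solutions (0.002 - 200 uM, 10 points) for 2 hours. VM7Luc4E2 ER luciferase reporter cells then exposed 24 h; positive-direction fit against 17beta-estradiol, n=4 typical.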

[18] = molecular target: Estrogen receptor (Homo sapiens) (UniProt P03372); assay: CCTE_Deisenroth_AIME_96WELL_LUC_Inactive: CCTE's 96-well Estrogen Receptor Transactivation Assay without AIME metabolic competence (ERTA luciferase; metabolism negative), Deisenroth Lab (AID 2284025; active = hit-call score of the fitted dose curve at least 0.9, where 1 is the maximum)
Summary of the method: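 Metabolism-negative arm: chemicals (0.002–200 uM, 10 points) incubated 2 h with alginate-water microspheres, then medium moved onto VM7Luc4E2 cells for 24 h luciferase read-out. Positive direction vs 17beta-estradiol; n≥4 experiments.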

Measured: AC50

Chain of Estrogen receptor (Homo sapiens) (P03372 whole entry, looked up): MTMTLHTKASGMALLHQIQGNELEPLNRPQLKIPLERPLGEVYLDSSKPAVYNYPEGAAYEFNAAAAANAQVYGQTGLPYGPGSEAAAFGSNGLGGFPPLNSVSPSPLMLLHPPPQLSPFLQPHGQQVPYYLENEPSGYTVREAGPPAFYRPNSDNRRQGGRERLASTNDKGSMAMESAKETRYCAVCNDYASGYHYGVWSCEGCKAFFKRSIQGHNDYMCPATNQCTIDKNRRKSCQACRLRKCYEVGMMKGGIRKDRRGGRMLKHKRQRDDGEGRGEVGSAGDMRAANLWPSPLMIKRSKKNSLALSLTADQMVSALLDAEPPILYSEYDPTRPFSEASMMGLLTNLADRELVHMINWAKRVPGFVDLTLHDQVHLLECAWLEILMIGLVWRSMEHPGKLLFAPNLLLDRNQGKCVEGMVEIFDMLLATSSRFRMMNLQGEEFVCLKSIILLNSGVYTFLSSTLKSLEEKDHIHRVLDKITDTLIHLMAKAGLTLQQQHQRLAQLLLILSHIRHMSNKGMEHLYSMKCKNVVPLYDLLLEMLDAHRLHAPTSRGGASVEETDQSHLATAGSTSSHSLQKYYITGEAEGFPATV

COC(=O)c1ccccc1C(=O)O
inactive: [1] | [2] | [3] | [4] | [5] | [6] | [7] | [8] | [9] | [10] | [11] | [12] | [13]

CCCN(CCC)c1c([N+](=O)[O-])cc(C(F)(F)F)c(N)c1[N+](=O)[O-]
inactive: [1] | [2] | [3] | [4] | [5] | [6] | [8] | [9] | [10] | [11] | [12] | [13]
active: [7] 31.1 µM

O=C(O)C1(C(=O)Nc2ccc(Cl)cc2Cl)CC1
inactive: [1]

CCCCC(CC)CN1C(=O)C2C3C=CC(C3)C2C1=O (centres undefined)
inactive: [2] | [3] | [4] | [5] | [10] | [11] | [12] | [14] | [15]
active: [6] 36 µM | [7] 30.3 µM | [8] 4.1 µM | [9] 29.8 µM | [13] 4.02 µM

c1ccc2[nH]c(-c3cscn3)nc2c1
active: [16] 30.5 µM
inactive: [1]

CCCN(CCC)C(=O)SCC
inactive: [1] | [14] | [15]

CCNc1nc(N)nc(Cl)n1
inactive: [2] | [3] | [4] | [5] | [6] | [7] | [8] | [9] | [10] | [11] | [12] | [13]

CCCCOCCOCCOCc1cc2c(cc1CCC)OCO2
inactive: [14]
active: [15] 10 µM

CSC(=O)c1cccc2nnsc12
inactive: [2] | [3] | [4] | [5] | [6] | [7] | [8] | [9] | [10] | [11] | [12] | [13] | [16] | [14] | [15]

O=C(c1ccccc1)C1CCCCC1
inactive: [2] | [3] | [4] | [5] | [7] | [8] | [9] | [10] | [11] | [12] | [13]
active: [6] 20 µM

CC1(C)C(C=C(Cl)Cl)C1C(=O)OCc1cccc(Oc2ccccc2)c1 (centres undefined)
inactive: [2] | [3] | [5] | [7] | [8] | [9] | [12] | [14]
active: [6] 20 µM | [10] 6 µM | [11] 20 µM | [17] 65.9 µM | [18] 75.6 µM | [13] 34.7 µM | [15] 21.4 µM and 7.56 µM

S=C([S-])NCCNC(=S)[S-].[Mn+2]
inactive: [1] | [14] | [15]

CCCCOC(=O)[C@@H](C)Oc1ccc(Oc2ccc(C(F)(F)F)cn2)cc1
inactive: [1] | [16]

CCCCOC(=O)C(C)Oc1ccc(Oc2ccc(C(F)(F)F)cn2)cc1 (centres undefined)
inactive: [16]

CCN(CC)C(=O)c1cccc(C)c1
inactive: [1] | [16] | [14] | [15]

O=C(c1ccc(O)cc1O)c1ccc(O)cc1O
inactive: [2] | [3] | [4] | [5] | [6] | [7] | [8] | [9] | [10] | [11] | [12] | [13]
active: [16] 6.67 µM

CCSC(=O)N(CC(C)C)CC(C)C
inactive: [16]

S=C(S)NCCNC(=S)S.[Mn+2].[S-]C([S-])=NCCN=C([S-])[S-].[Zn+2]
inactive: [1] | [14]
active: [15] 7.52 µM

C#CCOC(=O)[C@@H](C)Oc1ccc(Oc2ncc(Cl)cc2F)cc1
inactive: [2] | [3] | [4] | [5] | [6] | [7] | [8] | [9] | [10] | [11] | [12] | [13] | [16] | [14] | [15]

COc1c(Cl)ccc(Cl)c1C(=O)O
inactive: [16]

O=C(Nc1ccc([N+](=O)[O-])cc1Cl)c1cc(Cl)ccc1O
active: [2] 0.0944 µM | [3] 0.621 µM | [4] 0.292 µM | [5] 0.183 µM | [6] 0.269 µM | [8] 0.179 µM | [9] 0.37 µM | [10] 0.301 µM | [11] 0.252 µM | [12] 0.0774 µM | [13] 0.277 µM
inactive: [7] | [16]

COCCO
inactive: [14] | [15]

CCOC(=O)COc1cc(-n2ncc(C(F)(F)F)c(C)c2=O)c(F)cc1Cl
inactive: [1] | [16]

C[C@]12CC[C@@H]3c4ccc(O)cc4C[C@@H](CCCCCCCCCS(=O)CCCC(F)(F)C(F)(F)F)[C@H]3[C@@H]1CC[C@@H]2O (some centres undefined)
inactive: [17] | [18]
